Shown are actives, neighbours in structure and some others; about 2.3% of the full set was active somewhere.
Nrf2 activator: activators of Nrf2 (ARE) signaling. Potency, µM (titrated, usually from 46.1 µM), for inactives: top-dose activation, hits mostly activators. AREc32 ARE-luciferase reporter (MCF7-derived line), luminescence, 24 h. AID 624171. 410,000 tested, 0.31% active; further: potency means the concentration at half of the fitted maximal effect; % of control where 0% means no effect; nearly all actives have a fitted effect of over 65% in size
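Reporter line AREc32 (ARE-Fluc), seeded overnight in OPTI-MEM with 5% FBS; compound pin-transferred, 24 hr at 37 deg C, 5% CO2; luminescent read-out.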
Anesthetic bind: candidate novel general anesthetic via apoferritin binding; Potency, µM (doses to about 77.5 µM), without a hit: top-dose activity change, negative = displacement, hits mostly inhibitors; 350,000 tested, 0.074% active; apoferritin/1-aminoanthracene competitive binding, fluorescence; further: potency means the concentration at half of the fitted maximal effect; on the % scale 0 is the no-effect control and ±100 the full control effect; nearly all actives have a fitted effect of over 20% in size
Target sequence (P02791 2-175 limits assumed): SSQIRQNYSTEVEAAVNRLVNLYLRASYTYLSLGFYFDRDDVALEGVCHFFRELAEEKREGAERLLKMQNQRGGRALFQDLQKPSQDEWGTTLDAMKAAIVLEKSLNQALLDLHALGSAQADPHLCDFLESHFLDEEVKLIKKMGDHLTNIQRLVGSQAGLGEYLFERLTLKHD
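Probe: 1-aminoanthracene (50% saturated, PBS). Protein: horse-spleen apoferritin, 10 uM. Incubation: 10 min, room temperature. Detection: 380 nm excitation, 535 nm emission. Analysis: normalized response, four-parameter Hill.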
Giardia kill: kills Giardia lamblia; activity change, % at 7.66 µM, hits read low; 340,000 tested, 0.15% active; Giardia lamblia trophozoite viability; AID 540267; in the data active means activity change below about -80%; inconclusive means between about -30% and that limit;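 further: parasites exposed to compound for two days anaerobically before the ATP read; on the % scale 0 is the no-effect control and ±100 the full control effect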
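Each well holds 100 Giardia trophozoites and compound. After two days (48 hrs) at 37 deg C in anaerobic conditions, ATP is quantified by luminescence.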
A549 viability: A549 cytotoxicity, counter-screen for Nrf2 inhibitors. 390,000 tested, 0.16% active. Potency, µM (series often up to 46 µM), inactives show at the highest dose activity change, negative = cytotoxicity, hits mostly inhibitors. A549 ARE-Fluc cells, CellTiter-Fluor viability, 18-24 h; further: potency means the concentration at half of the fitted maximal effect; on the % scale 0 is the no-effect control and ±100 the full control effect
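Cytotoxicity counterscreen: CellTiter-Fluor fluorescence was measured in A549 ARE_Fluc cells after 18-24 h of compound exposure in a concentration series. The subsequent BugLite luminescent read reports ARE-luciferase activity.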
IDH1 R132H inh: blocks human mutant IDH1 R132H enzyme | O75874 | IDH1-R132H enzyme, NADPH consumption, diaphorase/resazurin fluorescence | Potency, µM (highest dose often 76.6 µM), without a hit: at the top dose activity change, negative = inhibition, hits mostly inhibitors | 390,000 tested, 0.093% active | AID 602179; further: potency means the concentration at half of the fitted maximal effect; on the % scale 0 is the no-effect control and ±100 the full control effect; nearly all actives have a fitted effect of over 65% in size
Target sequence (O75874 whole entry R132H, stated change not applied): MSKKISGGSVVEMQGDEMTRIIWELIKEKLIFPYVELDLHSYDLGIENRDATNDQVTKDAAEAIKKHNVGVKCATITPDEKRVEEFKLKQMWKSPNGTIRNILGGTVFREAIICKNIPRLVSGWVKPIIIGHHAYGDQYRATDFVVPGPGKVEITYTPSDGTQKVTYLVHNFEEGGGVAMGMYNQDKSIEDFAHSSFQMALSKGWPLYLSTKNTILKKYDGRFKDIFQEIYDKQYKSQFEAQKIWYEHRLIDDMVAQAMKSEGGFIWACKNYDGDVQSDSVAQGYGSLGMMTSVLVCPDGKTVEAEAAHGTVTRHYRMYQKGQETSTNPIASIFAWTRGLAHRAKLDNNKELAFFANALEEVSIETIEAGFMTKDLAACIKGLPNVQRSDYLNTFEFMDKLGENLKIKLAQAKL
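IDH1-R132H (0.5 ug/mL dispensed) in pH 7.5 Tris buffer was preincubated 30 min with compound, then given a substrate mix of 0.016 mM NADPH and 2 mM alpha-KG for 80 min at room temperature; remaining NADPH was read by diaphorase/resazurin fluorescence.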
Nrf2 block: inhibitors of Nrf2 signaling; A549 ARE-Fluc reporter, luciferase luminescence, 18-24 h; Potency, µM (series often up to 46 µM), inactives show at the top dose activity change, negative = inhibition, actives largely listed as inhibitors; 360,000 tested, 2.1% active; AID 504444; further: potency means the concentration at half of the fitted maximal effect; on the % scale 0 is the no-effect control and ±100 the full control effect; nearly all actives have a fitted effect of over 60% in size
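Cells were seeded and rested 2 h, then exposed to compounds for 18-24 h. CellTiter-Fluor was read first as a viability measure. BugLite was added 15 min before the final luminescent read of ARE-luciferase activity in A549 cells.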
The depositor's hits bear a star; ? = inconclusive; . = not tested or not shown; ! = not confirmed by another sample; [ ] = remark or other dose. Unless noted, the call rests on the fitted dose curve; in most records, active means well fitted curve in the direction sought with a large enough effect; inconclusive means small, poorly fitted or top-dose-only effect, or another doubt; inactive means no such curve, though single readings can be large; an effect the other way counts as inactive or inconclusive.

SMILES	Nrf2 activator	Anesthetic bind	Giardia kill	A549 viability	IDH1 R132H inh	Nrf2 block
CCC1CCCCN1S(=O)(=O)c1ccc(C(=O)Nc2nnc(-c3ccccc3Cl)o2)cc1 (configuration not stated)	0%	-9%	-18	?	-10%	5.2µM*
COc1cc(C2Nc3ccccc3C(=O)N2Cc2ccccc2)ccc1OCc1ccc(NC(C)=O)cc1 (configuration not stated)	.	.	.	0%	.	14%
C/C(=N\Nc1nc(C)cc(-c2ccccc2)n1)c1cccc(N)c1	2%	-14%	18	-4%	10%	21µM*
CC(C)(C)OC(=O)COc1cc(O)c2c(=O)cc(-c3ccccc3)oc2c1	3%	4%	-16	-2%	-3%	?
O=C(COc1ccccc1Cl)NCC1(N2CCOCC2)CCCCC1	3%	50%	.	0%	13%	4%
CCNC(=S)N1CCN(c2ccccn2)CC1	0%	-5%	-10	4%	2%	-1%
COc1cc2c(cc1OC)CN(C(=O)CCCOc1ccc(Cl)cc1Cl)CC2	1%	10%	-5	-20%	1%	18µM*
CCN(CC)S(=O)(=O)c1cc(NC(=O)C(C)N(C)CC(=O)Nc2c(C)cccc2C)ccc1C (configuration not stated)	3%	-8%	9	?	6%	16µM*
Cc1ccc(S(=O)(=O)/N=C2\C=C(Nc3ccc(O)cc3)C(=O)c3ccccc32)cc1	-4%	.	1	16µM*	19%	18µM*
Cc1cc(OCC(=O)Nc2ccc(C(=O)OC3CCCCC3)cc2)ccc1Cl	0%	1%	.	7%	.	6%
O=C(N/N=C/c1ccccn1)c1cc(-c2ccc(Cl)cc2)nc2ccccc12	8%	-23%	11	?	3%	9.2µM*
NS(=O)(=O)c1ccc(CNc2ncnc3sccc23)cc1	0%	4%	-5	-3%	2%	-12%
CCCCn1c(NC(=O)c2ccccc2Cl)c(C#N)c2nc3ccccc3nc21	3%	50%	12	?	5%	13µM*
CCN(c1ccc(NC(=O)c2ccc(N3CCCC3=O)cc2)cc1)C(C)C	-1%	.	17	-21%	10%	9.2µM*
CCC(C)N(C(=O)CSc1nc(-c2cccs2)nc2ccccc12)C1CCS(=O)(=O)C1 (configuration not stated)	2%	.	14	?	2%	8.2µM*
CCC(CCC(C)C1CCC2C3CCC4CC(O)CC[C@@]4(C)C3CC[C@@]12C)C(C)C (some centres not stated)	.	2%	.	.	.	.
Cn1nc([N+](=O)[O-])nc1S(C)(=O)=O	-2%	-1%	-12	-8%	-2%	23µM*
CCOc1ccc2[nH]c(=O)c(CN(Cc3ccco3)C(CC)c3nnnn3Cc3ccccc3)cc2c1 (configuration not stated)	4%	-18%	-21	?	-7%	?
COc1ccc(CNc2nc3ccccc3n2Cc2ccc(Cl)cc2)cc1OC	4%	-5%	-6	-16%	-5%	23µM*
COc1ccc(-c2nc3scc(CCNS(=O)(=O)c4ccc(F)c(C(F)(F)F)c4)n3n2)cc1OC	0%	-2%	.	-11%	-10%	.
CCC(=O)N1c2ccc(S(=O)(=O)N3CCN(c4cc(C)ccc4C)CC3)cc2CC1C (configuration not stated)	-1%	-9%	17	6%	-3%	16µM*
N#Cc1nc(Nc2cc(F)cc(F)c2)c2ncn(CCCO)c2n1	.	.	.	-5%	.	14%
Cc1ccc(-c2nc(C(=O)NCC3CCCO3)cc3c2[nH]c2ccccc23)cc1 (configuration not stated)	4%	285%	15	-18%	-6%	?
Cc1cc(F)ccc1NC(=O)CCS(=O)(=O)c1ccc2c(c1)CC(C)N2C(=O)C1CC1 (configuration not stated)	0%	-19%	.	-3%	-5%	-26%
O=C(Cn1c(=O)oc2cc(Cl)ccc21)Nc1cccc(C(F)(F)F)c1	0%	-4%	.	2%	8%	.
SMILES	Nrf2 activator	Anesthetic bind	Giardia kill	A549 viability	IDH1 R132H inh	Nrf2 block
CCOC(=O)c1c(C)[nH]c(C=O)c1Cc1cccc(Cl)c1	0%	-8%	-4	?	5%	26µM*
COc1ccc2cc(S(=O)(=O)N3CCCCC3)ccc2c1S(=O)(=O)N1CCCCC1	0%	0%	-2	-10%	10%	16µM*
COc1ccc(Cn2cc(C(=O)c3ccc(Cl)cc3)c(=O)c3cc4c(cc32)OCO4)cc1	0%	-2%	.	?	7%	?
COC(=O)C1=C(C)NC(=O)/C1=C\c1cc(C)n(-c2cc(C)cc(C)c2)c1C	2%	?	4	?	7%	23µM*
COC(=O)c1ccc2c(=O)n(CCCCCC(=O)N3CCN(c4ccc(Cl)cc4)CC3)c(=O)[nH]c2c1	4%	2%	.	11%	15%	.
CC12C=CC(=O)C=C1C(F)CC1C3CCC(O)(C(=O)CO)C3(C)CC(O)C12F (configuration not stated)	-1%	.	-3	-3%	3%	0.0052µM*
CC1=C(C(=O)N2CCOCC2)CC(CC(=O)NCCN2CCOCC2)C(=O)N1Cc1ccccc1 (configuration not stated)	0%	.	.	.	-4%	.
COc1ccc(Br)cc1C(=O)Nc1ccc(N2CCN(S(C)(=O)=O)CC2)cc1	2%	-15%	-20	-18%	10%	18µM*
O=C(NCC(c1cccnc1)N1CCc2ccccc21)c1cccc(Br)c1 (configuration not stated)	-3%	1%	.	0%	21%	16µM*
Cc1ccc(NC(=O)c2ccc(S(=O)(=O)N3CCCCCC3)cc2)nc1	6%	.	10	2%	9%	?
Cc1ccc(S(=O)(=O)Nc2ccc3ccccc3c2)cc1	6%	.	?	7%	3%	-3%
O=[N+]([O-])c1nn(-c2ccc3c(c2)OCCO3)n(O)c1=NC1CCCCC1	2%	-24%	-84*	-14%	3%	?
O=C1COc2ccc(S(=O)(=O)CCC(=O)N3CCN(c4ccccc4)CC3)cc2N1	0%	4%	-22	-3%	-6%	2%
CC(=O)N1c2ccc(S(=O)(=O)NCC3CCC(C(=O)Nc4ccc(C)c(C)c4)CC3)cc2CC1C (configuration not stated)	5%	-2%	.	-12%	-7%	21µM*
Cc1ccc(-c2nn3c(C)nnc3s2)cc1NC(=O)c1ccc(-c2cccc(Cl)c2)o1	0%	-19%	10	-13%	4%	15µM*
CCC(=O)N1c2ccc(S(=O)(=O)CCC(=O)N3CCN(c4cc(C)ccc4C)CC3)cc2CC1C (configuration not stated)	0%	-13%	.	0%	-7%	?
CCOC(=O)c1ccc(N2C(=O)c3[nH]nc(-c4ccccc4)c3C2c2ccc(CC)cc2)cc1 (configuration not stated)	-1%	-19%	.	?	12%	18µM*
N#Cc1ccccc1NC(=O)c1ccccc1OCC(=O)Nc1ccc2c(c1)oc1ccccc12	3%	.	-7	3%	1%	?
O=C(CN1C(=O)C2CCCCC2C1=O)OCn1nnc2ccccc2c1=O (configuration not stated)	0%	-16%	-5	14%	-5%	-19%
Nc1ncc(S(=O)(=O)N2CCN(c3ccccc3)CC2)cn1	0%	-6%	.	13%	-7%	.
Cc1ccc(C)c(N2CCN(C(=O)CCS(=O)(=O)c3ccc4c(c3)CCN4C(=O)C3CC3)CC2)c1	0%	-4%	3	-4%	-7%	26µM*
c1ccc2c(c1)[nH]c1c(N3CCCC3)ncnc12	5%	2%	-14	-9%	15%	.

High-throughput results from PubChem.
